In the library only some 6.9% were active in any assay of this set; here they are far more common.
SW480 rereplic: induces DNA re-replication in SW480 colon adenocarcinoma cells. SW480 DNA re-replication, Hoechst DNA content imaging, 48 h. Potency, µM (series often up to 46.1 µM), inactives show at the top dose re-replication activation, most hits filed as activators. 1.8% of 340,000 active; note: potency is the fitted concentration of half-maximal effect; % of control where 0% means no effect; nearly all actives have a fitted effect of over 55% in size
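Readout is total intensity of Hoechst-stained nuclei, excited at 405 nm and collected at 500-530 nm. Compound treatment lasted 48 hr at 37 C in 5% CO2 before staining.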
Vif-APOBEC3F blk: blocks the Vif interaction with APOBEC3F. HeLa A3F-eYFP + Vif (tagged APOBEC3F with the HIV-1 protein that degrades it), YFP fluorescence increase. 0.2% of 390,000 active. Potency, µM (highest dose often 46.1 µM), inactives show top-dose activity, negative = active; note: potency is the fitted concentration of half-maximal effect; % of control where 0% means no effect; nearly all actives have a fitted effect of over 65% in size
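HeLa cells stably expressing Vif plus C-terminally eYFP-tagged A3F were seeded, incubated overnight at 37 deg C, dosed with compound, incubated overnight again at 37 deg C. Yellow fluorescence (Ex 488/Em 500-530) reported blocked Vif-mediated A3F-eYFP degradation.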
MCF10A rerep: inducers of DNA re-replication in MCF 10A breast cells. MCF 10A DNA re-replication, Hoechst nuclear intensity, 48 h. 2.9% of 350,000 active. Potency, µM (top dose mostly 46.1 µM), for inactives: at the highest dose activity, positive = re-replication, hits mostly activators; note: potency is the fitted concentration of half-maximal effect; % of control where 0% means no effect; nearly all actives have a fitted effect of over 50% in size
IL-1B inflam inh: blocks inflammasome-driven IL-1 beta release; THP-1 LPS/ATP IL-1B secretion, AlphaLISA, 16 h; stronger effect = lower value; activity change, % at 57.5 µM; 4.7% of 360,000 active; AID 743279; in the data active = activity change below about -50%; inconclusive = mostly about -30% to -49%; note: % is set by controls: 0 for no effect and ±100 for the full control effect
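Secreted IL-1B measured by AlphaLISA bead assay after 16 h compound exposure of THP-1 cells; compounds (final up to 57.5 uM) added 1 h before LPS (250 ng/mL) and ATP (1.25 mM) stimulation; lower signal means less secretion.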
Vif-APOBEC3G blk: inhibitors of Vif-APOBEC3G interaction. Q9HC16. HeLa A3G-eYFP + Vif (tagged APOBEC3G with the HIV-1 protein that degrades it), YFP fluorescence, overnight. Potency, µM (titrated, usually from 46.1 µM), inactives show at the top dose activity, negative = active, usual class: inhibitors. 0.076% of 410,000 active. AID 602310; note: potency is the fitted concentration of half-maximal effect; % is set by controls: 0 for no effect and ±100 for the full control effect; nearly all actives have a fitted effect of over 60% in size
Target sequence (Q9HC16 whole entry, looked up): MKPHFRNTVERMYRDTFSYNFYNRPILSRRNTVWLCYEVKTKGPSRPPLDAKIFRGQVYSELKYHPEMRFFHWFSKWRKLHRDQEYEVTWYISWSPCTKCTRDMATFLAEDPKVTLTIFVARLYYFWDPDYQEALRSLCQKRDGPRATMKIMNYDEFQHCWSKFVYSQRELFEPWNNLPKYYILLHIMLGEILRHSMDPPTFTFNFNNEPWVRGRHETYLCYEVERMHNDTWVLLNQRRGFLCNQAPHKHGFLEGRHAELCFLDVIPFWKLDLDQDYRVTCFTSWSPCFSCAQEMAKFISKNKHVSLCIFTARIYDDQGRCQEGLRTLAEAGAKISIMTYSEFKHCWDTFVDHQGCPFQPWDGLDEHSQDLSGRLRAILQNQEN
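Read-out is eYFP fluorescence (Ex 488/Em 500-530) from Vif-expressing HeLa A3G-eYFP cells; more signal means A3G escaped Vif-mediated degradation. Cells plated overnight, compound pinned in, incubated overnight at 37 deg C.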
Giardia killer: kills Giardia lamblia | activity change, % at 7.66 µM, hits read low | 0.15% of 340,000 active | Giardia lamblia trophozoite viability; in the data active = activity change below about -80%; inconclusive = between about -30% and that limit;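 note: parasites exposed to compound for two days anaerobically before the ATP read; % is set by controls: 0 for no effect and ±100 for the full control effect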
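Media and compound were dispensed first, then trophozoites at 100 cells/well; plates sat 48 hrs at 37 deg C without oxygen before ATP luminescence reagent was added and read after 15-30 min at room temperature.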
An asterisk follows results filed as active; ? = inconclusive; nt = not tested or not shown; [ ] = remark or other dose. Unless noted, calls come from the whole dose curve; as a rule, active = well fitted curve in the direction sought with a large enough effect; inconclusive = small, poorly fitted or top-dose-only effect, or another doubt; inactive = no such curve, though single readings can be large; an effect the other way counts as inactive or inconclusive.

SMILES	SW480 rereplic	Vif-APOBEC3F blk	MCF10A rerep	IL-1B inflam inh	Vif-APOBEC3G blk	Giardia killer
C(=C1c2ccccc2Oc2ccccc21)c1ccccc1	nt	nt	nt	nt	2%	nt
Cc1cccc(-c2nnn3c2nc(NCCc2ccc(S(N)(=O)=O)cc2)c2ccccc23)c1	2.3µM*	-13%	5.2µM*	-9	-5%	11
CCc1ccc(NC(=O)CSc2nc3ncc(Br)cc3[nH]2)cc1	-6%	-12%	12µM*	12	1%	0
O=C1ON=C(c2cccc([N+](=O)[O-])c2)/C1=C/c1ccc(O)cc1	?	-8%	?	-100*	-25%	27
O=C(Nc1ccc(Br)cc1)c1cc(Br)c(Br)s1	15%	nt	?	nt	nt	nt
Cc1cccc(N(Cc2cc(=O)[nH]c3ccccc23)C(=O)CCl)c1	?	-3%	?	-107*	0%	5
CN(C)CCCN(C(=O)c1ccc(S(=O)(=O)N(C)C2CCCCC2)cc1)c1nc2ccc(Br)cc2s1	?	3%	?	-83*	-13%	-21
CC1=C(C(=O)N(C(C)C)C(C)C)CC(CC(=O)NC(c2ccccc2)c2ccccc2)C(=O)N1Cc1ccc(C(C)(C)C)cc1 (centres undefined)	nt	nt	nt	-59*	-2%	nt
Cc1cc(NC(=O)Cc2ccc(Br)cc2)no1	?	5%	?	17	0%	-4
O=C(C[N+]12CN3CN(CN(C3)C1)C2)c1ccc(Br)cc1	nt	nt	nt	nt	-4%	nt
C=CCNC(=O)c1onc(CCl)c1C(=O)OC	?	3%	18µM*	110	?	-11
COCCCNC(=O)C(=O)NCC(c1ccc2c(c1)OCO2)N1CCOCC1 (centres undefined)	nt	-7%	nt	nt	2%	nt
O=C(c1ccc(C#CC2(O)CCCCC2)cc1)N1CCN(C(c2ccccc2)c2ccccc2)CC1	?	4%	?	-58*	-9%	23
COc1cccc([C@@H]2Nc3ccc(C(=O)O)cc3[C@@H]3C=CC[C@@H]32)c1OC	nt	1%	nt	nt	-5%	nt
Cn1c(SC2=CS(=O)(=O)c3ccccc32)nc2ccccc21	?	6%	?	-119*	?	-9
O=C(CN1CCC(n2nnc3cc(F)ccc32)CC1)NC1CC1	-4%	-1%	1%	2	0%	-7
CC(C)(C)CC(C)(C)N=C1Nc2ccc(Cl)cc2NC12C[C@H]1CCC(=O)N3CC[C@@H](C2)[C@@H]13 (some centres undefined)	nt	nt	nt	nt	-8%	nt
Cc1ccc(-n2c(/C=C/c3c(C)n(C)c4ccccc34)nc3ccccc3c2=O)cc1	nt	-7%	nt	nt	-3%	nt
O=C(NNc1ccccc1C(F)(F)F)c1sccc1Cl	nt	nt	nt	nt	nt	-8
Cc1ccccc1NC(=O)c1cc2c(C)nc3ccccc3c2o1	9%	-2%	-1%	-17	-2%	-4
O=c1oc2ccccc2n1CCCOc1ccccc1Cl	nt	-9%	nt	nt	-5%	nt
CC1=NNC(=O)/C1=C\c1cn(-c2ccccc2)nc1-c1cccs1	4.1µM*	-2%	2.6µM*	-96*	-24%	1
CCNc1nc(N2CCCC2)nc(N2CCCC2)n1	-6%	-5%	7%	0	-1%	-4
O=C(O)c1ccc(N2CCN(C(c3ccccc3)c3ccccc3)CC2)c([N+](=O)[O-])c1	-11%	5%	-2%	17	6%	1
O=C(/C=C/c1ccco1)Nc1ccc2nn(-c3ccccc3)nc2c1	3%	11%	7.3µM*	-3	-1%	13
SMILES	SW480 rereplic	Vif-APOBEC3F blk	MCF10A rerep	IL-1B inflam inh	Vif-APOBEC3G blk	Giardia killer
CN1CCC(N(C)C(=O)c2ccccc2Nc2ccc(SC(F)F)cc2)CC1	-5%	-7%	8.2µM*	-7	-9%	14
O=[N+]([O-])c1ccc(CSC2=NCCN2)cc1	23%	-6%	?	?	-1%	16
Cc1cc(C)cc(-n2c(C)cc(/C=N/NC(=O)CSc3ncccn3)c2C)c1	?	-3%	18µM*	1	4%	-7
CC(C)(CNc1ccc(S(=O)(=O)C(F)(F)F)cc1[N+](=O)[O-])N1CCOCC1	0%	-2%	7%	-53*	1%	-3
CCCC(=O)Nc1nn(CCC)c2nc3ccccc3cc12	4%	-19%	2%	14	-18%	-12
CCN(C(=O)CSc1nc2ccccc2n1Cc1ccc(C(=O)OC)cc1)c1ccccc1	nt	5%	nt	nt	3%	nt
CCCOc1ccc(CNC(=O)CCCN2C(=O)CSc3c2c(C)nn3-c2ccccc2)cc1	nt	9%	nt	nt	2%	nt
Cc1ccc(S(=O)Cc2ccc(C(=O)NC3CCCCCC3)o2)cc1 (centres undefined)	nt	0%	nt	nt	4%	nt
O=C(Cn1nc(-c2ccccc2)c2ccccc2c1=O)Nc1ccc(F)cc1	-1%	-1%	?	-9	-3%	13
O=C(C[C@H]1C[C@H](C(=O)N2CCOCC2)[C@@]2(CCC3CCCC3)c3[nH]c4ccc(Cl)cc4c3CCN2C1=O)NCCN1CCOCC1	-1%	1%	-10%	-2	4%	6
O=C(Nc1cccnc1Cl)c1ccc(=O)oc1	-12%	-5%	-6%	-4	2%	-5
CCOc1ccc(C(=O)c2ccc(OCC)c(N)c2)cc1N	?	-3%	18µM*	?	-28%	-13
CCNc1nc(N)nc(Oc2ccc(OCC(=O)OC)nn2)n1	nt	5%	nt	nt	0%	nt
O=C(CNS(=O)(=O)/C=C/c1ccccc1)OCC(=O)N1CCC(Cc2ccccc2)CC1	1%	-10%	27%	-84*	0%	-4
Cc1cccc2c(=O)n3c(cc12)-c1[nH]c2ccccc2c1CC3	?	22µM*	21µM*	-6	-26%	-7
O=[N+]([O-])c1ccccc1N/N=C/c1c[nH]c2ccccc12	-6%[9.22 µM]	-7%	18%	-21	4%	-6
O=[N+]([O-])c1cc(Cl)ccc1NCCNS(=O)(=O)c1ccccc1	-8%	-5%	2%	-58*	0%	-8
Cc1oc(-c2ccc(Cl)cc2)cc1C(=O)/C(C#N)=C/Nc1ccccc1	2%	-2%	13µM*	43	-6%	16
CCCn1nc(NC(=O)c2cccs2)c2cc3ccc(C)cc3nc21	15µM*	1%	?	-16	-3%	-9
c1ccc(-c2nnc3sc(-c4cc5ccccc5o4)nn23)cc1	?	0%	18µM*	-29	0%	-5
CC(C)(C)c1ccc(C(=O)Nc2ccc(-c3nc4cc(Cl)ccc4o3)cc2)cc1	nt	2%	nt	nt	2%	nt
CCOc1ccc(S(=O)(=O)c2cn(Cc3ccc(C)cc3)c3ccc(OC)cc3c2=O)cc1	nt	1%	nt	nt	3%	nt
